Assay: anthelmintic activity against nematode growth – whole organism, log2 fold change (AID 1259336);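 note: growth scored by imaging after five days at 20 °C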
Details: C. elegans growth, anthelmintic screen; stronger effect = lower value; in the data active = log2 fold change growth below about -1.8; inactive = the rest

log2 fold change growth, inactive:
CN(C(=O)c1cc2c(-c3cncnc3)cccc2[nH]1)c1ccccc1 -0.492
O=C(C1CCCCC1)N1CC(=O)N2CCc3ccccc3[C@@H]2C1 0.303
O=C(NCc1nnc2n1CCCCC2)c1ccc(-c2ccc(F)cc2)o1 0.174
Clc1ccc(CN2CCN(C3=NCCN3)CC2)cc1Cl 0.0846
O=C(NCCc1ccccc1)c1cc(-c2cccnc2)cnc1NCC1CC1 -0.19
COc1cc(C(F)(F)F)nc2ccc(C)c(N)c12 0.198
CCOC(=O)c1noc(N)c1-c1ccccc1 0.292
NS(=O)(=O)c1cccc(-c2ccc3ncc(N4CCOCC4)nc3c2)c1 -0.363
CN1CCCN([C@@H](c2ccccc2)c2ccc(Cl)cc2)CC1 0.517
CC1=NN(c2nc3ccccc3s2)C(=O)[C@H]1Cc1cccc2ccccc12 -0.647
Nc1nccc2ccc(-c3ccc4nccn4c3)cc12 0.14
COc1cc(-c2cc(-c3ccc(S(C)(=O)=O)cc3)cnc2N)ccc1O -0.318
Cc1ccc(Oc2ccc(NC(=O)CNc3ccccc3N3CCCC3=O)cc2)cc1 0.0475
COc1ccccc1OCCCCn1c(C2CC2)nc2ccccc21 0.559
CN(C)c1cc(NC(=O)Nc2ccccc2)c2ccccc2n1 0.272
CN1CCN(CCCOc2ncc(Nc3ncc(-c4ccc(C(F)(F)F)c(F)c4)nc3C(N)=O)cn2)CC1 -0.568
COc1ccc(-c2nn(C(C)C)c3ncnc(N)c23)cc1OC 0.278
NC[C@@H](c1cccs1)S(=O)(=O)c1ccccc1 0.289
O=C(C1CCN(c2nnnn2-c2ccccc2)CC1)N1CCc2ccccc2C1 -0.288
Nc1nc(N)c2c3c(sc2n1)CN(Cc1ccccc1)CC3 0.456
C[C@H]1CCCCN1C(=O)NCCc1coc(-c2ccc(F)cc2)n1 0.0232
O=C(c1cc2ccccc2o1)N1CCN(Cc2ccc3c(c2)OCO3)CC1 0.212
O=C(Nc1ccccc1-c1nc2c(C(=O)O)cccc2o1)c1ccccc1 -0.0236
